GAA inhib = qHTS Assay for Inhibitors of Human alpha-Glucosidase as a Potential Chaperone Treatment of Pompe Disease | Lysosomal alpha-glucosidase (Homo sapiens), P10253 | purified human GAA, 4-MU-alpha-glucoside fluorescence | Potency, µM (highest dose often 76.9 µM), without a hit: top-dose activity change, negative = inhibition, hits mostly inhibitors | 200,000 compounds, 0.005% hits | AID 1466, 2008;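 note: potency is the fitted concentration of half-maximal effect; plate controls were uninhibited enzyme wells for no effect and no-enzyme background for full effect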
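Activity normalized between no-enzyme (basal) and enzyme-only wells. Conditions: 4 nM human enzyme, 400 uM fluorogenic substrate, citrate/phosphate pH 5.0 with Tween-20, 20 min room temperature, compounds up to 77 uM.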
aGlu spleen mod = qHTS Assay for Inhibitors and Activators of Human alpha-Glucosidase From Spleen Homogenate. Lysosomal alpha-glucosidase (Homo sapiens), P10253. human spleen homogenate, 4-MU-alpha-glucoside fluorescence. Potency, µM (highest dose often 79.9 µM), without a hit: at the highest dose activity change, negative = inhibition, usual class: inhibitors. 240,000 compounds, 0.006% hits;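 note: potency is the fitted concentration of half-maximal effect; 0% = enzyme with vehicle and -100% = no enzyme basal signal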
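Human spleen homogenate (1 ug) incubated with compounds and 1 mM 4-methylumbelliferyl-alpha-D-glucopyranoside in pH 5.0 citrate/phosphate buffer, 37 C, 40 min. Stopped at pH 10; 4-MU fluorescence (Ex 365/Em 440 nm); AC50 by Hill fit.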
N370S GC mod = qHTS Assay for Inhibitors and Activators of N370S glucocerebrosidase as a Potential Chaperone Treatment of Gaucher Disease | Lysosomal acid glucosylceramidase (Homo sapiens), P04062 | N370S GC spleen homogenate, 4MU-glucoside fluorescence | Potency, µM (doses to about 59.4 µM), for the others: top-dose activity change, negative = inhibition, usual class: inhibitors | 330,000 compounds, 0.092% hits | AID 2101, 2009;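 note: potency is the fitted concentration of half-maximal effect; 0% = full enzyme activity and -100% = no enzyme basal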
GLA spleen mod = qHTS Assay for Inhibitors and Activators of Human alpha-Galactosidase From Spleen Homogenate | Alpha-galactosidase A (Homo sapiens), P06280 | 240,000 compounds, 0.008% hits | Potency, µM (top dose mostly 80 µM), for the others: at the highest dose activity change, negative = inhibition, usual class: inhibitors | human spleen homogenate, 4MU-alpha-Gal fluorescence, 40 min | AID 2107, 2009;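 note: potency is the fitted concentration of half-maximal effect; 0% = enzyme with vehicle and -100% = no enzyme basal signal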
Target sequence (P06280 32-429 limits assumed): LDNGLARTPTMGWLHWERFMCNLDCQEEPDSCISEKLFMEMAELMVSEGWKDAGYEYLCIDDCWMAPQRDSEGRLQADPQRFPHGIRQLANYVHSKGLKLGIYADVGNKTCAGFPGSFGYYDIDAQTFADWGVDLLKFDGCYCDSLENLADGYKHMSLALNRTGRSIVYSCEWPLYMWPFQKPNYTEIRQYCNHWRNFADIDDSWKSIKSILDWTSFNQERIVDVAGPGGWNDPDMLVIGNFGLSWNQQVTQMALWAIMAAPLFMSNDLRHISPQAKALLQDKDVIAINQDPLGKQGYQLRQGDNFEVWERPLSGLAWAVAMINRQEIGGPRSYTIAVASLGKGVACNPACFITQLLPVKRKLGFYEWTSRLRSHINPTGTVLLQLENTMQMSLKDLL
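qHTS titration in buffer at pH 5.0. Alpha-galactosidase activity in spleen homogenate was measured via 4-methylumbelliferone release from 1 mM fluorogenic substrate after 40 min at 37C and a pH 10 stop. AC50 came from Hill fits of control-normalized data.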
GLA inh pH 4.5 = qHTS Assay for Inhibitors of Human alpha-Galactosidase at pH 4.5. Alpha-galactosidase A (Homo sapiens), P06280. purified enzyme, 4-MU-alpha-Gal fluorescence, pH 4.5. activity change, negative = inhibition, % at 105 µM. 230,000 tested, under 10 active. AID 1467, 2008;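 note: 0% = full activity with enzyme and -100% = basal without enzyme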
GAA glycogen mod = qHTS Assay for Inhibitors and Activators of Human alpha-Glucosidase Cleavage of Glycogen; Lysosomal alpha-glucosidase (Homo sapiens), P10253; recombinant GAA, glycogen substrate, Amplex Red glucose oxidase fluorescence; Potency, µM (series often up to 76.4 µM), for inactives: at the highest dose activity change, negative = inhibition, most hits filed as inhibitors; 300,000 compounds, 0.38% hits; AID 2100, 2009;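 note: potency is the fitted concentration of half-maximal effect; 0% = full enzyme reaction and -100% = no-enzyme basal signal; the screen sought inhibitors and activators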
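Natural-substrate format: glycogen cleavage by 4 nM human enzyme, glucose read by Amplex Red coupling (Ex 573, Em 610 nm). Normalized to enzyme and no-enzyme controls.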
Starred values were filed as active, the others as inactive; ? = inconclusive; · = no result given; [ ] = dose if it differs, or a comment. In the library only some 0.41% were active in any assay of this set; here they are far more common. Calls come from the whole dose curve; as a rule, active = well fitted curve in the direction sought with a large enough effect; inconclusive = small, poorly fitted or top-dose-only effect, or another doubt; inactive = no such curve, though single readings can be large; an effect the other way counts as inactive or inconclusive.

SMILES	GAA inhib	aGlu spleen mod	N370S GC mod	GLA spleen mod	GLA inh pH 4.5	GAA glycogen mod
COC(=O)C(NC(C)=O)(Nc1sc2c(c1C(N)=O)CCCC2)C(F)(F)F (stereo unspecified)	1.2%	-4.1%	6.3%	4.8%	-3.9	20µM*
CCOC(=O)C1CCCN(Cc2nc(N)nc(Nc3ccccc3)n2)C1 (stereo unspecified)	?	5.4%	-12.0%	5.7%	2.8	3.98µM*
O=C(Cn1cc([N+](=O)[O-])cn1)N1CCN(c2ccccc2)CC1	·	·	-2.1%	·	·	-2.2%[76.3 µM]
CC1CCCC(NC(=O)c2ccncc2)C1C (stereo unspecified)	·	·	-3.2%	·	·	12.8%[76.3 µM]
CCN(CCO)C(=S)Nc1cc(S(=O)(=O)N(C)C)ccc1C	0.6%	-3.9%	-0.4%	2.7%	-14.9	1.6%
Nc1cc(Br)c(N)c(Br)c1	3.8%	-3.5%	-8.8%	-6.5%	6.1	31.6µM*
C=CCc1cc(/C=C/c2nc(O)c([N+](=O)[O-])c(=O)[nH]2)cc(OC)c1O	?	-26.1%	-13.4%	-2.2%	-11.2	11.1µM*
COc1ccc(-n2cc(-c3ccc4c(c3)OCO4)n(CC(=O)Nc3cc(Cl)ccc3C)c2=O)cc1	·	·	·	·	·	15.1%[76.3 µM]
O=C(Nc1ccc2c(c1)OCO2)C(c1ccccc1)N1CCC2(CC1)OCCO2 (stereo unspecified)	-5.9%	-11.6%	-14.3%	-22.6%	5.4	3.3%
COc1ccc(Br)cc1S(=O)(=O)NNC(=O)c1c(C)nc2ccccn12	5.7%	2.0%	-6.5%	7.2%	-2.0	10µM*
O=C(CSc1n[nH]c(-c2ccccc2)n1)c1ccc(O)c(O)c1	-5.2%	-14.6%	-2.4%	0.4%	-8.9	10µM*
c1cc(CNc2ccc3c(c2)OCO3)ccn1	-3.3%	-7.9%	1.0%	4.1%	10.0	31.6µM*
CC1(C)CC(=O)C=C(NNC(=O)c2ccccc2O)C1	-11.1%	1.6%	8.5%	0.1%	0.4	44.7µM*
COc1ccccc1N1CCN(/N=C/c2cccc(O)c2)CC1	-10.0%	1.5%	1.3%	-1.8%	-14.2	9.92µM*
CN/S(=N/S(=O)(=O)c1ccccc1)c1ccc(C)cc1 (stereo unspecified)	-0.8%	3.5%	-2.2%[2.35 µM]	5.6%	-2.5	-4.8%
CCOc1ccc(NC(=S)NNC(=S)Nc2cccc(C(F)(F)F)c2)cc1	-0.1%	-1.5%	-3.2%	1.1%	-4.9	?
OC1C[N+]2(CCCCC2)C1	-7.7%	-15.9%	5.9%	0.3%	-1.2	-9.7%
O=C(O)C1OC(Oc2cc3oc(-c4ccccc4)cc(=O)c3c(O)c2O)C(O)C(O)C1O (stereo unspecified)	2.4%[15.4 µM]	-4.4%	22.1%	-2.3%	2.4	6.31µM*
Cc1cc(Cl)ccc1NC(=O)Cn1cncn1	-0.8%	4.7%	-21.7%	-4.2%	-0.5	7.4%
Cc1c(NC(=O)/C(C#N)=C/c2ccc(-c3cccc(Cl)c3)o2)c(=O)n(-c2ccccc2)n1C	?	-7.2%	-10.9%	-9.5%	-9.4	-8.2%
Cc1ccc(NS(=O)(=O)c2cc([N+](=O)[O-])ccc2NNC(=S)Nc2cc(C)ccc2C)c(C)c1	-10.9%	-6.3%	?	-4.4%	-11.1	7.3%
CC(CC(=O)O)CC1=NS(=O)(=O)c2ccccc2N1 (stereo unspecified)	-1.8%	5.7%	5.4%	16.6%	4.6	-4.7%
COc1ccccc1CNC(=O)Nc1cccs1	-3.0%	0.2%	26.4%	1.0%	-12.0	28µM*
CC1(C)CC(=O)C2=C(C1)N=C1c3ccccc3C(=O)C1C2c1ccc(Cl)cc1 (stereo unspecified)	0.7%	-4.3%	14.1µM*	2.9%	-17.9	-5.4%
COc1ccc(NC(=S)NNC(=S)Nc2cccc(C(F)(F)F)c2)cc1	-5.7%	4.2%	-19.2%	-4.8%	-12.1	4.47µM*
